Assay results from PubChem BioAssay (NCATS).
Results filed as inconclusive are left out. Activity calls are given as the source filed them. Unless noted, calls come from the whole dose curve; as a rule, active = well fitted activation curve with a large enough effect in the main read-out, with a control signal flat (not every such curve was filed as active); inconclusive = small, poorly fitted or top-dose-only effect, or effect the other way, or a change in a side signal; inactive = flat fitted curve, though single readings scatter.

molecular target: Mitogen-activated protein kinase 10 (Mus musculus) (UniProt Q61831); experiment: JNK3 AlphaScreen Assay (AID 530; active = well fitted curve in either direction with a large enough effect, not every such curve was filed as active;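 note: kinase came from lysate of stimulated human HepG2 cells; signal reports phosphorylation of biotinylated GST-cJun 1-79 at Ser73 with 10 µM ATP; % is set by controls: 0 for no effect and ±100 for the full control effect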); conditions: JNK3 lysate, c-Jun phosphorylation; series mostly up to 57.1 µM; activity change, negative = inhibition: at the top concentration
Outline: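 Activity was read by AlphaScreen after JNK3-containing HepG2 lysate (cytokine pre-activated) phosphorylated biotinylated GST-cJun with 10 uM ATP at room temperature. Phospho-Ser73 cJun antibody with Protein-A acceptor beads provided detection.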

Activity change, negative = inhibition, inactive:
Cc1noc(C)c1C(=O)N1CCC[C@@]2(CCN(Cc3ccccc3)C2)C1 2.64%
O=C(c1csnn1)N1CCC2(CC1)CN(c1ccccc1)C2 -1.43%
COCC(=O)N1CCC[C@@]2(CCN(C(=O)Nc3cccc(F)c3)C2)C1 -0.865%
O=C(c1csnn1)N1CCC2(CC1)CN(c1ccccn1)C2 -1.88%
COc1ccc(C(=O)N2CCC3(CCN(C)CC3)CC2)cc1 -9.91%
CS(=O)(=O)N1CCC2(CCCN(C(=O)Nc3cccc(C#N)c3)C2)CC1 -4.25%
CC(C)NC(=O)N1CC2(CCN(C(=O)c3ccco3)CC2)C1 2.16%
CC(=O)N1CCC2(CC1)CN(C(c1ccccc1)c1ccccc1)C2 8.2%
COc1ccc(NC(=O)N2CC[C@@]3(CCCN(C(=O)c4csnn4)C3)C2)cc1 -4.05%

molecular target: 3',5'-cyclic-AMP phosphodiesterase 4B (Homo sapiens) (UniProt Q07343); experiment: qHTS Assay for Inhibitors of PDE-IV (AID 607); conditions: HEK293 ACTOne CNG channel cells, membrane potential fluorescence; series mostly up to 22.9 µM; activation (PDE inhibition): at the top concentration; note: % of control where 0% means no effect
Sequence (Q07343 whole entry, looked up): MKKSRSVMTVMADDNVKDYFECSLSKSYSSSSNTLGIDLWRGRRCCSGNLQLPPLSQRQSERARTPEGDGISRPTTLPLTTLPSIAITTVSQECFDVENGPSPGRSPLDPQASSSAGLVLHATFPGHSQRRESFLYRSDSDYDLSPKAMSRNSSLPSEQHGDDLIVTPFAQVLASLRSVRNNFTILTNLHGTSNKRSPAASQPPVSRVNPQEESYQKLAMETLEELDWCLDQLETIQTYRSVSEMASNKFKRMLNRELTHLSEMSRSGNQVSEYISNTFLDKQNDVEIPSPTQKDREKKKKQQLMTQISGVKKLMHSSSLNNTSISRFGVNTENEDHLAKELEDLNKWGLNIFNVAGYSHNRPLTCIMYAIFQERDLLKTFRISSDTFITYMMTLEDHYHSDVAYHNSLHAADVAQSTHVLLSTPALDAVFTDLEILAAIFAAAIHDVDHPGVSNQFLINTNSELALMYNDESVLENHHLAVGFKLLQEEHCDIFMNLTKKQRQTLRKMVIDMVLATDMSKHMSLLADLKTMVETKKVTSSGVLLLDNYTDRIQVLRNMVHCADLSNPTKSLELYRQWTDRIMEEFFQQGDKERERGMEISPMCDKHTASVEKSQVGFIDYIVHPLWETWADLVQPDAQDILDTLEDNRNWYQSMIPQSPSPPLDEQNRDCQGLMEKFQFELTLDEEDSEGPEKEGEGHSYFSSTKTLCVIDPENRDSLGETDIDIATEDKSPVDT
Outline: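 Cell-based read-out of cAMP via a modified cyclic nucleotide-gated channel and membrane potential dye (535/590 nm) in HEK293 cells expressing PDE4 endogenously. Compounds tested up to 22.9 uM final; 100 uM RO 20-1724 reference.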

Activation (PDE inhibition), inactive:
O=C(Nc1cccc(F)c1)N1CCC2(CC1)CCN(C(=O)c1csnn1)CC2 -2.12%
COC(=O)N1CCC2(CC1)CCN(c1ccccc1)CC2 1.05%
N#Cc1cccc(NC(=O)N2CCC3(CC2)CCN(C(=O)c2ccco2)CC3)c1 -2.39%
O=C(c1cnccn1)N1CCC[C@@]2(CCN(c3ccncc3)C2)C1 -23.4%
CS(=O)(=O)N1CCC2(CC1)CN(Cc1cc(C(F)(F)F)cc(C(F)(F)F)c1)C2 19.1%
Cn1cccc1C(=O)N1CCC[C@@]2(CCN(Cc3cc(C(F)(F)F)cc(C(F)(F)F)c3)C2)C1 26.3%
N#Cc1ccc(CN2CCCC3(CCN(C(=O)c4cccc(F)c4)CC3)C2)cc1 0.577%
COc1ccc(NC(=O)N2CC3(CCN(C(C)=O)CC3)C2)cc1 -4.59%
N#Cc1cccc(NC(=O)N2CCC3(CC2)CCN(C(=O)c2csnn2)CC3)c1 13.6%
COc1ccccc1CN1CCC2(CC1)CCN(C(C)=O)CC2 -5.67%
O=C(Oc1ccccc1)N1CCC2(CC1)CN(c1ccccc1)C2 7.16%
Cn1cccc1C(=O)N1CCC2(CC1)CCN(c1ccccc1)CC2 -15.6%
CC(=O)N1CCC2(CC1)CN(c1ccccn1)C2 -14.8%
CS(=O)(=O)N1CCC2(CC1)CN(c1cccc(-c3ccccc3)c1)C2 -16.9%
CC(C)CN1CC[C@@]2(CCCN(C(=O)c3cnccn3)C2)C1 0.171%
Cn1cccc1C(=O)N1CCC2(CCCN(c3ccccc3)C2)CC1 7.32%
O=C(c1csnn1)N1CCC[C@@]2(CCN(Cc3nccs3)C2)C1 8.49%
O=C(c1ccco1)N1CCC2(CC1)CN(Cc1cc(C(F)(F)F)cc(C(F)(F)F)c1)C2 17.8%
CC(C)NC(=O)N1CC[C@@]2(CCCN(C(=O)c3cc(C(F)(F)F)cc(C(F)(F)F)c3)C2)C1 -7.52%
COCC(=O)N1CCC[C@@]2(CCN(Cc3ccccc3OC)C2)C1 -6.98%
COc1ccccc1CN1CCCC2(CCN(S(C)(=O)=O)CC2)C1 8.72%
O=C(c1ccncc1)N1CCC2(CC1)CCN(c1cccc(-c3ccccc3)c1)CC2 13.1%
CS(=O)(=O)N1CCC2(CC1)CN(Cc1nccs1)C2 -10.4%
c1ccc(-c2cccc(N3CC[C@@]4(CCCNC4)C3)c2)cc1 13.5%
CC(=O)N1CCC2(CC1)CN(c1ccccc1)C2 -7.55%
CC(C)CN1CC[C@@]2(CCCN(S(=O)(=O)c3ccccc3)C2)C1 14.4%
O=C(c1csnn1)N1CCC2(CC1)CN(c1ccccc1)C2 0.906%
COCC(=O)N1CCC[C@@]2(CCN(C(=O)Nc3cccc(F)c3)C2)C1 -0.121%
COc1ccc(C(=O)N2CCC3(CCN(C)CC3)CC2)cc1 -20.4%
Cc1noc(C)c1C(=O)N1CCC2(CCN(Cc3cc(C(F)(F)F)cc(C(F)(F)F)c3)CC2)CC1 -24%
CC(C)NC(=O)N1CC2(CCN(C(=O)c3ccco3)CC2)C1 -2.76%
